The record followed here is PubChem BioAssay.

Calls of active or inactive are those of the source. Unless noted, the rule behind the calls is not given here.

Test [1] relates to XIP peptide (Xip251-270) binding. Put plainly: XIP fragment 251-270 binding compounds – biochemical, small-molecule microarray, fluorescence 635/667 nm, 0.1 µg/mL protein, primary screen (AID 1182). To be noted: fluorescent protein binding, 635 nm, higher = more signal, called active from +8 up or from −8 down.
The test system of a further test is XIP peptide (Xip251-270). Put plainly: compounds binding XIP fragment 251-270 – biochemical, small-molecule microarray, fluorescence 635/667 nm, 0.5 µg/mL protein, primary screen (AID 1183). The following applies: fluorescence 635 nm, higher = more signal.
A short description of test [2]: blood-stage malaria parasite viability loss – strain 3D7, DAPI fluorescence, 100 nL, primary screen (AID 1184).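 Note: parasites grown inside human red blood cells in medium with human serum.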 The following applies: P. falciparum 3D7 growth, 3 d, higher = more signal.
The target of test [3] is Homeobox protein Hox-A13 (Mus musculus) (UniProt Q62424). Put plainly: disruptors of Hoxa13 oligonucleotide interaction – biochemical, fluorescence polarization, labeled oligonucleotide, primary screen (AID 1185). To be noted: Hoxa13:DNA binding, 15 min, higher = more signal, called active from +8 up or from −8 down. On the technique in general: In fluorescence polarisation assays a small probe gives low polarisation when free and higher when bound to something large.
Chain of Homeobox protein Hox-A13 (Mus musculus) (Q62424 whole entry, looked up): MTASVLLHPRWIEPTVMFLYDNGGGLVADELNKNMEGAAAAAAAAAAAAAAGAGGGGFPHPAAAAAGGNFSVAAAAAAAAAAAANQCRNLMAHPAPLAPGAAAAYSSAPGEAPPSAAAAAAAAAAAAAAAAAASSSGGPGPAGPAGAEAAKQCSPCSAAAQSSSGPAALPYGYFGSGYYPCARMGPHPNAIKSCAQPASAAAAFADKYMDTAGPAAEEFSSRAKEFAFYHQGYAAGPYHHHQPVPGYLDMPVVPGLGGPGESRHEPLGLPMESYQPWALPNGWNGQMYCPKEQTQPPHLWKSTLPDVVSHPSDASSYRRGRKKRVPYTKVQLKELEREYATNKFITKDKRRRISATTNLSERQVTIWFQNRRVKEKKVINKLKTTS

Test [4] can be described thus: blockers of DNA damage checkpoint Chk1 activation – imaging, HeLa, hydroxyurea, phospho-Chk1 antibody, percent positive cells, primary screen (AID 1186). The following applies: hydroxyurea-induced phospho-Chk1 immunofluorescence imaging, higher = more signal.
The nature of test [5]: blockers of DNA damage checkpoint Chk1 activation – imaging, HeLa, hydroxyurea, phospho-Chk1 nuclear intensity, primary screen (AID 1187). To be noted: hydroxyurea-induced phospho-Chk1 immunofluorescence imaging, higher = more signal.

On to `COc1cc(CO)cc(I)c1O[C@H]1C=C(C(=O)NCCO)C[C@@H](N(CC2CCCCC2)C(=O)c2ccc(C(F)(F)F)cc2)[C@@H]1O`, for which the composite z-score is -0.175 (inactive) in test [1] and 0.516 with XIP peptide (Xip251-270). Also, the z-score in test [2] was 1.09; in test [3], -6.43 (inactive); in test [4], -0.409 (inactive); in test [5] it was -0.884 (inactive).

For the compound `CC1CC/C=C\[C@H]2OC34C=CCN(c5ccc6ccccc6c5)C(=O)[C@H]3N(C(CO)C(C)C)C(=O)[C@@H]4C2C(=O)O1` (some centres not stated), the composite z-score in test [1] was 0.17 (inactive); in the test on XIP peptide (Xip251-270), -0.0558. For the same compound, the z-score in test [2] is -0.571; in test [3] it was -6.57 (inactive); in test [4], 0.174 (inactive); in test [5] it was 0.604 (inactive).

For the compound `O=C1C2C=CC(C(O)c3cc(C(F)(F)F)cc(C(F)(F)F)c3)N(Nc3ccc([N+](=O)[O-])cc3)C2C(=O)N1c1ccccc1` (configuration not stated), the composite z-score in test [1] is 0.131 (inactive); in the test with XIP peptide (Xip251-270), 0.802. For the same compound, the z-score in test [2] is -0.945; in test [3], -3.06 (inactive); in test [4], -0.198 (inactive); in test [5], -0.331 (inactive).

For `CC1CC/C=C\[C@H]2OC34C=CCN(CCN5CCOCC5)C(=O)[C@H]3N(CCO)C(=O)[C@@H]4C2C(=O)O1` (some centres not stated), the composite z-score in test [1] is 0.467 (inactive); with XIP peptide (Xip251-270) it was 0.829. Also, the z-score in test [2] is 0.055; in test [3], -5.81 (inactive); in test [4], 0.0898 (inactive); in test [5], 0.139 (inactive).

In the case of `COCC(=C=CC[C@H](O)c1cccc(OCCO)c1)C[C@H](O)c1ccccn1`, the composite z-score in test [1] is 0.198 (inactive); in the test with XIP peptide (Xip251-270), 0.157. Besides, the z-score was -0.737 in test [2], -4.27 (inactive) in test [3], -0.028 (inactive) in test [4] and 0.745 (inactive) in test [5].

`COc1ccc(C(O)C2C=CC3C(=O)N(C)C(=O)C3N2N2CCCCC2)cc1` (configuration not stated): the results for the composite z-score (in test [1]; with XIP peptide (Xip251-270)) were 0.568 (inactive) and 0.37, respectively. In addition, the z-score in test [2] was -0.0513; in test [3] it was -4.16 (inactive); in test [4] it was -1.52 (inactive); in test [5], -1.31 (inactive).

For `CCOC(=O)C[C@H]1[C@H](OC(=O)c2ccccc2-c2ccccc2)[C@@H](NC(=O)c2ccc3ccccc3n2)c2cc(OCCCO)ccc2N1C(=O)c1ccc2ccccc2n1`, the composite z-score was 0.123 (inactive) in test [1] and 0.309 in the test with XIP peptide (Xip251-270). Moreover, the z-score in test [2] was -0.456; in test [3], -1.53 (inactive); in test [4], -0.492 (inactive); in test [5] it was -0.588 (inactive).

Regarding `COc1c(C)cc(-c2cc3c(c(-c4ccccc4)n2)[Si](C(C)C)(C(C)C)OC3)cc1C`, the composite z-score was 0.518 (inactive) in test [1] and -0.479 with XIP peptide (Xip251-270). Further, the z-score is -1.03 in test [2], -0.238 (inactive) in test [3], -0.645 (inactive) in test [4] and -0.268 (inactive) in test [5].

In the case of `COc1ccc([Si](C)(C)[C@H]2[C@H](CC(=O)N3Cc4ccccc4C[C@H]3CO)O[C@@]3(C(=O)N(Cc4cccc(N5CCCCC5=O)c4)c4ccccc43)[C@@H]2C)cc1`, the composite z-score is 0.573 (inactive) in test [1] and 0.743 in the test with XIP peptide (Xip251-270). The z-score in test [2] was -1.62; in test [3] it was -3.09 (inactive); in test [4], -0.507 (inactive); in test [5], -0.35 (inactive).

In the case of `CCOC(=O)C1=CC[C@@H](c2ccc([N+](=O)[O-])cc2)N(S(=O)(=O)c2ccc(C)cc2)[C@H]1c1ccccc1`, the results for the composite z-score (in test [1]; with XIP peptide (Xip251-270)) were 0.353 (inactive) and 0.552, respectively. The z-score in test [2] is -1.41; in test [3], 2.35 (inactive); in test [4], -0.137 (inactive); in test [5] it was -0.3 (inactive).

Take `O=C1O[C@@H](c2ccccc2)[C@@H](c2ccccc2)N2[C@@H](c3ccccc3OCCO)[C@]3(C(=O)Nc4ccccc43)[C@@H](C(=O)NC[C@H](O)c3ccccc3)[C@H]12`: the composite z-score was 1.42 (inactive) in test [1] and -0.303 with XIP peptide (Xip251-270). Also, the z-score in test [2] was -0.692; in test [3], -5.34 (inactive); in test [4], -0.152 (inactive); in test [5], -0.169 (inactive).

In the case of `CC(C)(C)N1CC=CC23O[C@@H]4C=CCOC(=O)[C@@H]4[C@H]2C(=O)N(CCCO)[C@@H]3C1=O` (some centres not stated), the composite z-score is -0.466 (inactive) in test [1] and -0.825 in the test on XIP peptide (Xip251-270). Besides, the z-score was -1.87 in test [2], -3.12 (inactive) in test [3], -0.263 (inactive) in test [4] and -0.327 (inactive) in test [5].

`O=C1O[C@@H](c2ccccc2)[C@@H](c2ccccc2)N2[C@@H](c3ccc(O)cc3)[C@]3(C(=O)Nc4ccc(C#CC5=CCCCC5)cc43)[C@@H](C(=O)N3CCN(c4ncccn4)CC3)[C@H]12`: the results for the composite z-score (in test [1]; in the test with XIP peptide (Xip251-270)) were -0.168 (inactive) and 0.657, respectively. The z-score in test [2] was -1.97; in test [3], 0.676 (inactive); in test [4] it was -0.0981 (inactive); in test [5], -0.0223 (inactive).

With `O=C1NC(=O)C2C1C=CC(C(O)c1ccc3c(c1)OCO3)N2Nc1ccccn1` (configuration not stated), the composite z-score in test [1] is 0.307 (inactive); in the test on XIP peptide (Xip251-270), 0.247. Further, the z-score in test [2] was 0.453; in test [3] it was -1.69 (inactive); in test [4] it was 0.095 (inactive); in test [5], 0.14 (inactive).

As for `COC(=O)C1(Cc2ccccc2)C=C2C(=C(C(C)C)C(=O)C2C)CN1` (configuration not stated), the values for the composite z-score (in test [1]; in the test with XIP peptide (Xip251-270)) were 0.0989 (inactive) and 0.648, respectively. The z-score in test [2] was -1.07; in test [3] it was -9.8 (active); in test [4], 0.366 (inactive); in test [5] it was 0.602 (inactive).

`COC(=O)Cn1c(C(=O)N2CCCC2)cc2c1C[C@H]1CN(C(=O)c3ccccc3)[C@@](Cc3ccc(F)cc3)(C(=O)OC)[C@@H]21`: the composite z-score was 0.243 (inactive) in test [1] and 0.513 in the test with XIP peptide (Xip251-270). Besides, the z-score is 0.554 in test [2], -5.15 (inactive) in test [3], -1.49 (inactive) in test [4] and -1.37 (inactive) in test [5].

As to `C=CCOC(=O)[C@@H]1[C@H]2C(=O)O[C@H](c3ccccc3)[C@H](c3ccccc3)N2[C@H](c2ccc(OCCOC(=O)[C@H]3C[C@H]4C(=O)N[C@@H](CCCC[N+](C)(C)C)C(=O)N4[C@H]3c3ccc(O)cc3)cc2)[C@@]12C(=O)Nc1ccc(I)cc12`, the composite z-score in test [1] is 0.708 (inactive); in the test on XIP peptide (Xip251-270), 0.873. Also, the z-score was -1.16 in test [2], -0.103 (inactive) in test [3], -0.655 (inactive) in test [4] and -0.636 (inactive) in test [5].
